PLCg1 inh – PLC-gamma1 enzyme inhibitors, primary screen, biochemical, fluorescence, purified enzyme. 1-phosphatidylinositol 4,5-bisphosphate phosphodiesterase gamma-1 (Homo sapiens), P19174. fluorogenic substrate. inhibition, % at 12.2 µM. actives 0.84% (n = 370,000); in the data active = inhibition above about 9.5%
PLCb3 inh – human PLC-beta3 inhibitors, primary screen, biochemical, fluorescence; inhibition, % at 12.2 µM; Purified PLC-beta3, fluorogenic substrate; actives 0.18% (n = 370,000); 1-phosphatidylinositol 4,5-bisphosphate phosphodiesterase beta-3 (Homo sapiens), Q01970; AID 720704, 2013; in the data active = inhibition above about 11%
DAGLB inhibitor – DAGLB lipase inhibitors, primary screen, biochemical, fluorescence, HTS; actives 0.059% (n = 340,000); HEK293T DAGLB membrane lysate, EnzChek fluorogenic substrate; AID 504411, 2011; inhibition, % at 5.17 µM; in the data active = inhibition above about 34%
HGIII-sPLA2 inh – human group III sPLA2 inhibitors, primary screen, biochemical, QFRET, BODIPY PC-A2 liposome substrate; Group 3 secretory phospholipase A2 (Homo sapiens), Q9NZ20; QFRET BODIPY PC-A2 liposome hydrolysis, fluorescence; inhibition, % at 12.2 µM; actives 0.56% (n = 370,000); AID 743126, 2013;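 active = inhibition above mean plus 3 SD of compounds lying within the high and low control bounds, cut at about 19% in these data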
Target sequence (Q9NZ20 whole entry, looked up): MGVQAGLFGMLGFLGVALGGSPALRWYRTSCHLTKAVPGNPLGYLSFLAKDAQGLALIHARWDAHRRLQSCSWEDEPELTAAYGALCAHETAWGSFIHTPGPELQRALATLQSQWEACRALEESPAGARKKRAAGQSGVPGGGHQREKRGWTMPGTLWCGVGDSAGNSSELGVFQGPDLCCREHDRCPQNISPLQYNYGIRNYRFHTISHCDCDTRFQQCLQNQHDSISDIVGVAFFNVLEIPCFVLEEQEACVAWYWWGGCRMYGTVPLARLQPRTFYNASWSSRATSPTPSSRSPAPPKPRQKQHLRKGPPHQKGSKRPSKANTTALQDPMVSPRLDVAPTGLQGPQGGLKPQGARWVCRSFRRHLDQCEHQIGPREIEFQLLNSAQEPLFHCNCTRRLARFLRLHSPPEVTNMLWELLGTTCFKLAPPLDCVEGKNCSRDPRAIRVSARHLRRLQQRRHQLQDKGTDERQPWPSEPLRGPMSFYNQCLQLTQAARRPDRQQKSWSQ
hGIII sPLA2 conf – human group III sPLA2 inhibitors, confirmation, biochemical, QFRET, triplicate; AID 743280, 2014; recombinant hGIII-sPLA2, BODIPY PC-A2 QFRET fluorescence; shares compounds with HGIII-sPLA2 inh; inhibition, % at 12.2 µM; actives 34% (n = 2,000);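 active = mean inhibition across triplicates above the hit cutoff set in the earlier primary screen, cut at about 19% in these data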
BODIPY interf – 535nm fluorescence optical interference, confirmation, artefact control for HGIII-sPLA2 inhibitor project, biochemical, QFRET. shares compounds with HGIII-sPLA2 inh. BODIPY FL product fluorescence interference. actives 8.5% (n = 2,000). inhibition, % at 12.2 µM;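 active = average inhibition above the solvent-only control mean plus 3 SD, cut at about 6% in these data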
BODIPY interf DR – 535nm fluorescence optical interference, dose response, artefact control for HGIII-sPLA2 inhibitor project, biochemical, QFRET; shares compounds with HGIII-sPLA2 inh; IC50, µM; BODIPY FL product fluorescence interference, cell-free; 240 tested, under 10 active;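 active = IC50 at or below 10 µM; inactive = IC50 above 10 µM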
A number is an active result; . = inactive; / = no result given. The list is not random: actives were taken first. Their share in the collection is about 1.5%.

SMILES	PLCg1 inh	PLCb3 inh	DAGLB inhibitor	HGIII-sPLA2 inh	hGIII sPLA2 conf	BODIPY interf	others
CCCC1CCC2(CC1)CCC2OC(=O)Nc1cccc(Cl)c1 (stereo not drawn)	.	.	/	.	/	/
CC(=O)c1ccc(-n2nnnc2SCC(=O)Nc2sc(C)c(C)c2C#N)cc1	.	.	.	19.3	.	.
CCn1c(-c2ccc(Cl)cc2)n[nH]c1=S	.	.	.	.	/	/
O=c1oc2ccccc2cc1-c1csc(NN=C2CCCC2)n1	.	.	.	20	.	.
COc1ccc(C(=O)NNC(=S)NC(=O)c2ccco2)cc1	.	.	.	20	24	.
O=C(NC(=S)NC1CCC(O)CC1)c1ccco1 (stereo not drawn)	.	.	.	20	.	.
Cc1ccc2nc(-c3ccc(NC(=O)CSc4nnc(-c5ccccc5)n4Cc4ccco4)cc3)sc2c1	.	.	/	.	/	/
CC1=C(C(=O)N(C)C)CC(CC(=O)NC2CCCCC2)C(=O)N1CCCN1CCCC1=O (stereo not drawn)	.	.	.	21.5	.	.
COC(=O)C1CN(Cc2ccc(OC)cc2)CCS(=O)(=O)N1Cc1ccc(OC)cc1 (stereo not drawn)	.	.	/	.	/	/
COC(=O)[C@]12C[C@H](CC(=O)N3CCC(c4ccccc4)CC3)C(=O)N(Cc3cccc4ccccc34)C1=C[C@H](C(C)(C)C)O[C@@H]2C	.	.	/	.	/	/
CC(C)CNC(=O)COc1ccc2c3c(c(=O)oc2c1)CCC3	.	.	.	21.1	.	.
S=c1[nH]nc(-c2ccc(Cl)cc2Cl)n1Cc1ccccc1	.	.	.	19.8	28.1	.	BODIPY interf DR=.
Cc1cccc(-n2c(C)c(-c3ccccc3)[nH]c2=S)c1	.	.	.	29	33	.
CC(=NNC(=S)Nc1cccc(Cl)c1)c1ccccn1	.	.	.	20	38	.
O=C(Nc1cccc(C(F)(F)F)c1)c1cccc(NS(=O)(=O)c2ccc(Br)c(C(=O)O)c2)c1	.	.	.	.	/	/
CC(=O)C1=C(C)Nc2ncnn2C1c1ccc(F)cc1 (stereo not drawn)	.	.	.	22	.	.
CCCOc1ccc(C(=O)NNC(=S)NC(=O)c2ccco2)cc1	.	.	.	31	34	.	BODIPY interf DR=.
Cc1ccc(-n2c(SCC(=O)NNC(=S)Nc3ccccc3)nc3ccccc3c2=O)cc1	.	.	.	30.1	26.3	.
O=C(/C=C/c1ccco1)NC(=S)NNC(=O)c1ccco1	.	.	.	31	.	.
CCN(CC)C(=O)CC[C@@H]1CC[C@]2(CCCN(C(=O)C3CCCCC3)C2)O1	.	.	/	.	/	/
CC(=O)c1c(C)[nH]c(-c2ccccc2)c1C	.	.	.	28	.	.
O=C(COC(=O)c1cc(-c2cccs2)nn1-c1ccccc1)Nc1cccc([N+](=O)[O-])c1	.	.	.	.	/	/
COc1cc2c(cc1OC)C(c1cccs1)N(C(=O)C(C)C)CC2 (stereo not drawn)	.	.	.	.	/	/
O=C(NC(=S)N1CCCCCC1)c1cccc([N+](=O)[O-])c1	.	.	.	20	.	.
FC(F)(F)c1ccnc(NCc2ccc(Cl)cc2)n1	.	.	.	.	/	/
SMILES	PLCg1 inh	PLCb3 inh	DAGLB inhibitor	HGIII-sPLA2 inh	hGIII sPLA2 conf	BODIPY interf	others
Cc1ccc(C2CC2C(=O)NNC(=S)Nc2ccc(Cl)cc2)cc1 (stereo not drawn)	.	.	.	21	.	12
CCCOc1ccc(C(=O)NNC(=S)NC(C)=O)cc1	.	.	.	.	/	/
Cc1ccc(-n2c(SCC(=O)Nc3ccc(S(=O)(=O)Nc4cc(C)nc(C)n4)cc3)nnc2-c2cccs2)cc1	.	.	/	.	/	/
COc1ccc(NC(=S)N(CCO)Cc2ccccc2)cc1	/	/	.	/	/	/
CSC1=NCCCN1C(=O)c1c(-c2ccccc2Cl)noc1C	.	.	.	22	.	.
Cc1cc(C(=O)NNC(=S)Nc2ccccc2)nn1C	.	.	/	29	23	.
C[C@H]1Cn2nnc(-c3ccccc3)c2Cn2c3ccccc3c(=O)n21	.	.	/	.	/	/
CCN(CC)c1ccc(NC(=O)c2ccc3c(c2)OCO3)cc1	.	.	.	19.6	.	.
Fc1ccccc1-c1nc(N2CCCCC2)c2ccccc2n1	.	.	.	20.5	.	.
O=S(=O)(NCc1cn(Cc2ccccc2)nn1)c1ccccc1Br	.	.	/	.	/	/
Nn1c(SCc2cccc3ccccc23)nnc1-c1cc(-c2ccc(F)cc2)n[nH]1	.	.	/	.	/	/
CC(C)c1ccc2c(c1)CCC1C(C)(CN)CCCC21C (stereo not drawn)	.	.	.	.	/	/
Cc1nn(CC(=O)Nc2ccc(Cl)cn2)c(C)c1Br	.	.	.	20	.	.
CC1=C(c2ccccc2)CCC1=O	.	.	.	.	/	/
CC[C@@H]1Cc2[nH]c(=O)[nH]c(=O)c2[C@H](c2ccc(Cl)cc2)O1	.	.	/	.	/	/
COc1ccc(C(=O)NC(=S)NNC(=O)c2ccc(NC(=O)C(C)C)cc2)cc1	.	.	.	26	27	.
Nc1ccc(C(=O)Oc2ccc([N+](=O)[O-])cc2)cc1	.	.	.	23	.	.
Cn1c(CSCc2ccccc2)n[nH]c1=S	.	.	.	31.7	.	.
O=C(NNC(=S)NC(=O)c1ccccc1)c1cccc([N+](=O)[O-])c1	.	.	.	25	25	.
CC(=O)CC[C@@H]1CC[C@]2(CCCN(C(=O)C3CCCC3)C2)O1	.	.	/	.	/	/
O=C(COc1ccc(Br)cc1Br)NC(=O)NC1CCCC1	.	.	.	.	/	/
COc1ccc(N(CC(=O)Nc2cccc(C(=O)O)c2)S(=O)(=O)c2c(C)noc2C)cc1	13	.	.	.	/	/
S=c1[nH]nc(-c2ccc3c(c2)OCO3)n1-c1ccccc1	.	.	.	25.3	23.3	.
CCOc1cc(CNc2ccc3c(c2)OCCO3)cc(Br)c1OCC	.	.	.	23	34	.	BODIPY interf DR=.
COC(=O)C[C@@H]1CC[C@@H]2[C@H](COc3ccc(NC(=O)c4cccc(OC)c4)cc3C(=O)N2C)O1	.	.	/	.	/	/
